# The list is not random: actives were taken first. Their share in the collection is about 4.1%.
# hgDAF12 agonist = agonists of H. glycines DAF-12 nuclear receptor | HEK293 GAL4-hgDAF12 UAS-luciferase reporter, agonist luminescence; normalized to butyrate control | activation, % at 6.8 µM | 370,000 compounds, 1.8% hits | AID 687014;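 active = activation above a cutoff set at the mean of all screened compounds plus 3 SD, cut at about 10% in these data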;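 also: 0% = DMSO wells and 100% = sodium butyrate wells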
# DAX1 inh-1 = inhibitors of DAX1 repression of SF-1 activated StAR promoter. HEK293T StAR-luciferase reporter, SF-1/DAX-1 repression relief. AID 652010. 370,000 compounds, 1.1% hits. inhibition, % at 6.8 µM;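 active = inhibition above the mean over all tested compounds plus 3 SD, cut at about 3.6% in these data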;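 also: 0% = DAX-1 cells with DMSO and 100% = cells lacking DAX-1 with DMSO; higher inhibition means more luminescence from relief of DAX-1 repression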
# ssDAF-12 act = activators of S. stercoralis DAF-12 nuclear receptor | HEK293 ssDAF-12/GRIP1 lit1-tk-luc reporter, luminescence; % of 3 µM dafachronic acid response | activation, % at 6.8 µM | 370,000 compounds, 1% hits | AID 652126;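 active = activation above the mean over all tested compounds plus 3 SD, cut at about 0.9% in these data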;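 also: 0% = DMSO-only wells and 100% = 3 µM delta7-dafachronic acid wells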
# hcDAF-12 act = activators of H. contortus DAF-12 nuclear receptor; HEK293 hcDAF-12 lit1-tk-luc reporter, luminescence; 0% DMSO, 100% Δ7-dafachronic acid; AID 652067; activation, % at 6.8 µM; 370,000 compounds, 1.4% hits;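 active = activation above the mean of all tested compounds plus 3 SD, cut at about 5.5% in these data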;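 also: 100% = response to 3 µM Δ7-dafachronic acid high control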
# DAX1 inh-2 = inhibits human nuclear receptor DAX1; P51843; HEK293 Gal4-DAX1 luciferase reporter, luminescence; inhibition, % at 6.75 µM; 340,000 compounds, 0.99% hits; AID 504766;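 active = inhibition above the mean over all tested compounds plus 3 SD, cut at about 4.2% in these data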;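 also: 0% = DAX1-transfected cells with DMSO and 100% = empty-vector control cells with DMSO; inhibition shows as a rise in luminescence from relieved DAX1 repression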
# Target sequence (P51843 207-470 limits assumed): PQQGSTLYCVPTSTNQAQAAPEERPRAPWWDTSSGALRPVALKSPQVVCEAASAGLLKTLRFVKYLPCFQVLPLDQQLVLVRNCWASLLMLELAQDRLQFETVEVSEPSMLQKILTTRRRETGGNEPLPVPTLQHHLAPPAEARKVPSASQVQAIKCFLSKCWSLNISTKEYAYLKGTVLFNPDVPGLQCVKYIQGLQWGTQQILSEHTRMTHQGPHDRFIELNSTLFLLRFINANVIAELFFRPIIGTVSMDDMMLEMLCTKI
# * hit, by the source's call; · = no result given.
SMILES,hgDAF12 agonist,DAX1 inh-1,ssDAF-12 act,hcDAF-12 act,DAX1 inh-2
CC(=O)NC(CC(=O)OCC(=O)c1c(N)n(CC(C)C)c(=O)n(C)c1=O)c1ccccc1 (centres undefined),-1,-3,-1,0,-2
CSc1nc2ccc(NC(=O)C3=NN(c4ccccc4)C(=O)CC3)cc2s1,-3,-1,-1,1,-1
CCCCCn1nnnc1C1(C)CCCCC(=O)N1Cc1ccco1 (centres undefined),-1,-1,-1,-2,·
Cc1ccc(C(=O)Nc2ccc(Cl)cn2)cc1,12*,2,0,3,-2
CCC(C)(C)NC(=O)C1CCN(c2nc(OC)nc(OC)n2)CC1,-3,0,-1,-1,6.1*
C/C(CC(=O)Nc1ccc(C)c(Cl)c1)=N\NC(=O)c1ccco1,12*,2,1.0*,3,3
COC(=O)[C@]12C[C@H](CC(=O)N3CCCC3)C(=O)N(Cc3ccco3)C1=C[C@H](C(C)(C)C)O[C@@H]2C,0,-1,-2,-1,·
CC(CNC(=O)COC(=O)c1cccnc1Cl)c1ccccc1 (centres undefined),5,3,1.2*,1,-1
CCN(CCn1cccn1)C(=O)CCc1nnc(C2(c3ccc(Cl)cc3)CCC2)o1,12*,1,0,1,1
COc1ccc(C(C(=O)Nc2ccc(F)cc2)N2CCN(CC(=O)N3CCCC3)CC2)cc1 (centres undefined),-2,4.2*,-1,-1,·
COC(=O)[C@]12C[C@H](CC(=O)NCCCCc3ccccc3)C(=O)N(CCC3=CCCCC3)C1=C[C@H](C(C)(C)C)O[C@@H]2C,3,0,-1,-1,·
COc1ccc(C(=O)NCC(=O)c2ccccc2)cc1,12*,2,0,1,1
CC1(NC(=O)Nc2cccc(Br)c2)CCS(=O)(=O)C1 (centres undefined),-1,0,0,-1,5.2*
Cc1ccsc1/C=N/Nc1ncnc2nc[nH]c12,3,3,-1,2,4.6*
Cc1ccnc2nc(C(=O)Nc3nc(-c4ccccn4)cs3)nn12,-1,0,-1,-1,8.3*
COc1ccc2nc(N3C(=O)/C(=C/c4ccccc4)NC3=S)sc2c1,0,0,-2,4,-1
CCOC(=O)NC(=O)c1cn(Nc2ncc(C(F)(F)F)cc2Cl)c(=O)[nH]c1=O,0,0,1,0,-1
CC(C)N(Cc1cn(Cc2ccccc2)nn1)S(=O)(=O)c1ccc(F)cc1Br,-4,-1,-1,-3,·
Cc1ccc(-c2nn(-c3ccccc3)cc2/C=N/NC(=O)c2ccc(Br)o2)cc1,1,1,-1,3,1
Cc1ccccc1CN1CCCCC(NC(=O)c2ccccc2C(F)(F)F)C1=O (centres undefined),-5,-1,-1,-4,·
Cc1c2ccccc2nc2c(F)c(N(C)C)c(F)c(F)c12,2,0,0,5.8*,-1
CCCCc1c(-c2ccccc2OC)ncn1Cc1ccc(OC)cc1,-3,0,-1,-1,·
Cn1nccc1C(=O)Nc1sc2c(c1C(N)=O)CCCC2,5,1,-1,2,-1
COCC(=O)N1[C@H](CO)[C@@H](c2ccc(-c3cccnc3)cc2)[C@H]1CN(C)S(=O)(=O)c1ccccc1[N+](=O)[O-],-3,0,-1,0,·
Cc1ccc(NC(=O)Nc2ncnc3nc[nH]c23)cc1,12*,2,-1,2,3
SMILES,hgDAF12 agonist,DAX1 inh-1,ssDAF-12 act,hcDAF-12 act,DAX1 inh-2
O=C(Nc1c(-c2ccccc2)nc2ncccn12)C1CC1,-3,1,-1,1,·
COc1ccc(CCCC(=O)O)c(C)c1,-1,0,1.5*,0,1
O=C(NCCN1CCOCC1)c1cc(Br)ccc1Cl,10,0,1.1*,3,1
Cc1cccc(C(=O)N2CCN(c3ccc(N4CCOCC4)nn3)CC2)c1,-2,-1,2.2*,0,4.4*
Cc1ccc(NC(=O)CSc2nnc(-c3cc(-c4ccc(Cl)cc4)n[nH]3)n2N)cc1,3,0,-1,4,·
CCOC(=O)c1ccc2[nH]c(C)c(C)c2c1,7,2,-1,1,0
O=C1COc2ccccc2C(c2nc3ccccc3[nH]2)N1Cc1ccccc1 (centres undefined),1,-2,0,1,·
COCCn1c(CN2CCN(c3cccc(Cl)c3)CC2)nc2c1c(=O)n(C)c(=O)n2C,-3,-4,-2,-4,-1
Cc1ccc(-n2ncc3c(SCc4ccccc4)ncnc32)cc1,12*,2,0,6.5*,1
O=C(N[C@H](C(=O)N1CCC[C@H]1C(=O)NC1CCCC1)c1ccccc1)c1ccc(Cl)cc1Cl,-3,-1,-1,-2,·
CCOC(=O)/C(C#N)=C/c1cc(C)n(-c2ccc(C)cc2)c1C,5,0,-1,2,1
CCCCCCn1c(Br)nc2c1c(=O)n(C)c(=O)n2C,-1,0,1.0*,1,0
COc1ccc(Nc2ccc([N+](=O)[O-])cc2[N+](=O)[O-])cc1,-1,0,-2,-1,6.3*
CN(Cc1nc(-c2cccc(Cl)c2)no1)C1CCOCC1,12*,2,-1,3,0
CCC(CO)Nc1cccc2c1S(=O)(=O)N(Cc1cn(Cc3ccc(Cl)cc3)nn1)Cc1ccccc1O2 (centres undefined),-1,-1,-2,-3,·
O=C(CSc1nnc(-c2ccc(O)cc2)o1)Nc1cccc(O)c1,6,1,0,2,2
O=C(NCc1cccs1)C1CCN(S(=O)(=O)c2cccc3cccnc23)CC1,0,-1,-1,-2,4.3*
COC[C@H]1CCCN1c1ccc2c(c1)O[C@@H]1CCN(C1)S2(=O)=O,-2,-1,-1,-2,·
O=C1COc2ccccc2C(c2nnnn2Cc2ccccc2)N1Cc1cccs1 (centres undefined),1,0,1,-2,·
COc1cccc(CNC(=O)Cn2c(-c3ccccc3)cc(C(C)=O)c2C)c1OC,-2,0,-1,-1,·
CC(=O)Nc1ccc(-c2cn3ccsc3n2)cc1,12*,1,0,2,0
Nn1c(SCC(=O)NC2CCCC2)nnc1C(F)(F)F,-1,-1,0,-1,5.3*
Cc1nonc1CN(C)C(=O)c1cc(COc2ccc(F)cc2Cl)on1,4,0,-1,-3,-1
CCOC(=O)N(Cc1ccccc1)Cc1ccc(C(=O)N[C@@H](Cc2ccccc2)C(=O)O)cc1,2,0,-2,-1,6.5*
CC(C)CNS(=O)(=O)CC1NCc2cc3c(cc21)OCO3 (centres undefined),0,-1,-1,-2,·
